# The supplement of paper PMC4166925
# ± gives the standard deviation of the averaged measurements. Whole data set: some 33,000 sequences, median “E-score (dimensionless, -0.5 to 0.5)” near -0.049, cut for the highest 2% near 0.37. The entries come from a sample that favours the highest values as a whole.
# Tested on: T1, PmTbr T-box DNA-binding domain (GST fusion)
# T1 sequence: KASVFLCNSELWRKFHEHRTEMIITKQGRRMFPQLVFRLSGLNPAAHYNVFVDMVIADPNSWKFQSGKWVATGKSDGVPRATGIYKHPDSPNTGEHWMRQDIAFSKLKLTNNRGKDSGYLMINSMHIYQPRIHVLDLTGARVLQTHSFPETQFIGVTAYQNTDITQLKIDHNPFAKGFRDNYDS
# Experiment: PBM E-score of 8-mer (E-score (dimensionless, -0.5 to 0.5)); Tbr is Tbrain of the sea star Patiria miniata (Pm) or the sea urchin Strongylocentrotus purpuratus (Sp); higher = stronger binding preference
# Conditions: the construct has about 5 more residues each side
# Method: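 Universal protein-binding microarray (Agilent AMADID 016060, 60-bp probes with a 35-bp variable region) incubated with 200 nM GST-fused Patiria miniata Tbr T-box DNA-binding domain (residues 272-466) in PBS pH 7.5. Scored for every ungapped 8-mer (given with its reverse complement) by the Universal PBM Analysis Suite as E-score (modified Wilcoxon-Mann-Whitney enrichment, range -0.5 to 0.5; >0.45 counts as bound) and Z-score of median probe intensity. Two replicate arrays (datasets 1 and 2).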
# 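Note: 200 nM protein in PBS on universal arrays averaged over duplicate arrays.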
row,Sequence,PBM E-score of 8-mer
1,ATACCTAC,-0.172 ± 0.0048
2,GATATCTA,-0.117 ± 0.025
3,CTAACACC,0.4751 ± 0.004
4,CGTGCCAC,0.274 ± 0.03
5,AGGGGGGC,-0.222 ± 0.034
6,GCTCGCAC,0.42 ± 0.025
7,CCACCTTC,0.31 ± 0.02
8,AACACGTC,0.399 ± 0.021
9,ATGTGCCC,-0.0261 ± 0.068
10,AGCTATCC,-0.334 ± 0.059
11,GCGGTGCC,0.0932 ± 0.011
12,ACACTTAC,0.412 ± 0.0079
13,GACCTCTA,-0.259 ± 0.07
14,CCAAGGGA,0.0414 ± 0.029
15,GATTGTCA,0.298 ± 0.0064
16,GAATTCCC,0.0309 ± 0.029
17,ATGCCCAC,-0.186 ± 0.051
18,ATGTGCCA,0.375 ± 0.0048
19,TGTGTGAA,0.4728 ± 0.0017
20,AATAGACT,-0.175 ± 0.072
21,ACTGTCAG,0.129 ± 0.034
22,ACTTTTCT,0.0687 ± 0.099
23,GGCGCTAA,0.426 ± 0.0098
24,ACCTTCCA,0.0703 ± 0.049
25,GGTGCGAC,0.462 ± 0.017

row,Sequence,PBM E-score of 8-mer
1,CCACCTCA,0.229 ± 0.039
2,AGCTAACG,0.157 ± 0.031
3,AGGAAGGG,-0.28 ± 0.01
4,ACGGTGTG,0.324 ± 0.012
5,GGGTGCGA,0.4765 ± 0.0031
6,CATGCGAA,0.108 ± 0.046
7,CTTACACA,0.277 ± 0.012
8,CGCACCTC,0.46 ± 0.012
9,GCTCTAAC,0.0585 ± 0.0059
10,AAAACCTG,0.191 ± 0.063
11,ACGATCTG,0.189 ± 0.015
12,ACGGCCAT,-0.105 ± 0.12
13,ATCACAGC,0.211 ± 0.024
14,GATTAGAC,-0.0447 ± 0.044
15,AAGAGCGT,-0.119 ± 0.04
16,CTCGAAGC,-0.0159 ± 0.011
17,AGTGTTGG,0.3857 ± 0.0032
18,ACGTGCGA,0.4433 ± 0.0027
19,AACCAGCA,-0.18 ± 0.047
20,AACACCCC,0.433 ± 0.0072
21,AGGTTATG,0.0583 ± 0.03
22,ACATCACT,0.0297 ± 0.063
23,AAGGGTGA,0.19 ± 0.0034
24,CGGGGCAA,-0.147 ± 0.097
25,AATCTAAA,-0.0399 ± 0.05

row,Sequence,PBM E-score of 8-mer
1,GTCTCACA,0.392 ± 0.019
2,AGGTGAGC,0.303 ± 0.042
3,ATAGGTGA,0.345 ± 0.028
4,AAAGTGAG,0.219 ± 0.048
5,TGTGCCAA,0.351 ± 0.013
6,CCCTCTCG,0.0695 ± 0.027
7,AGAATCTA,0.151 ± 0.0012
8,GAGTGCAA,0.0826 ± 0.02
9,ATTCACCA,0.0566 ± 0.052
10,AGAAGGTA,-0.2003 ± 0.00059
11,ATTATCAC,0.38 ± 0.053
12,AACACATA,0.373 ± 0.0082
13,ACACTTTG,0.404 ± 0.014
14,ACACCCGC,0.376 ± 0.011
15,GGCAACAA,0.05 ± 0.0035
16,CGTATTCC,-0.23 ± 0.036
17,AAGCGCCC,-0.0238 ± 0.0037
18,TCCTGCCA,0.183 ± 0.019
19,AGACACCC,0.259 ± 0.023
20,ACAACACC,0.435 ± 0.023
21,ACCAGGTA,-0.0585 ± 0.034
22,CAGCCCTG,-0.294 ± 0.015
23,CGTGAGAC,0.258 ± 0.044
24,ACGCGCGG,0.19 ± 0.031
25,ATAGAACC,-0.0785 ± 0.034

row,Sequence,PBM E-score of 8-mer
1,ATCTCAAC,0.0437 ± 0.036
2,GTGTGTCA,0.348 ± 0.02
3,GGAGACAC,0.142 ± 0.084
4,GTTCCGGA,-0.29 ± 0.027
5,GGTGTAAA,0.418 ± 0.0026
6,ATCACATA,0.297 ± 0.028
7,TTGAGCAA,-0.0163 ± 0.022
8,CACACAGG,0.119 ± 0.044
9,CCCACCTC,0.2907 ± 0.0021
10,AGTTCTGC,-0.332 ± 0.0036
11,ACACTTAG,0.416 ± 0.0068
12,AGCTGTCA,0.3661 ± 0.003
13,AAGTGACT,0.092 ± 0.006
14,GACACCCC,0.409 ± 0.031
15,ATTGTCAC,0.427 ± 0.016
16,AATGACAC,0.355 ± 0.0044
17,CCCATCCG,-0.108 ± 0.058
18,CAGAACCA,-0.232 ± 0.018
19,AAGTGATA,0.37 ± 0.025
20,ATGTGACA,0.4393 ± 0.0026
21,ACGTGTAG,0.118 ± 0.015
22,CGGTATAC,-0.0592 ± 0.023
23,GCACCCGA,0.15 ± 0.0018
24,ATGACACC,0.463 ± 0.0098
25,CTGTTATA,0.184 ± 0.016

row,Sequence,PBM E-score of 8-mer
1,CACGTGTC,0.385 ± 0.0079
2,TAACCTCA,-0.152 ± 0.0019
3,GCTTAAGC,-0.292 ± 0.0039
4,CTATAGAA,-0.129 ± 0.058
5,ATCGCGCC,0.368 ± 0.016
6,CACACACG,0.181 ± 0.059
7,AGGTGGTC,-0.0579 ± 0.012
8,AATTCATC,-0.0277 ± 0.0079
9,AGTGCTAG,0.358 ± 0.0077
10,CACCCATC,0.201 ± 0.011
11,AGATACTC,-0.119 ± 0.09
12,GACAACAC,0.391 ± 0.014
13,ATAAGGTG,0.387 ± 0.0095
14,GTCAGTGA,0.122 ± 0.036
15,ATGCCAAC,0.0888 ± 0.00082
16,AGTGCCAG,0.2664 ± 0.0016
17,TAGTGGGA,-0.0944 ± 0.019
18,CACACTCG,0.408 ± 0.011
19,CTCGACAG,0.244 ± 0.018
20,AGGTGCAA,0.4484 ± 0.0012
21,AGCGTTCG,0.214 ± 0.068
22,AACAGCCT,0.145 ± 0.021
23,CCATCTCG,-0.0242 ± 0.099
24,AGGTGCTC,0.0655 ± 0.042
25,CGGTCAAA,-0.18 ± 0.0046

row,Sequence,PBM E-score of 8-mer
1,CTCATCAC,0.249 ± 0.0053
2,ACTCGCGC,0.29 ± 0.014
3,AGTTGTTG,0.195 ± 0.0086
4,GAGTGTGA,0.4754 ± 0.0017
5,ATCATAGC,0.0043 ± 0.09
6,GGTTAGCA,0.314 ± 0.027
7,CTCTAACC,-0.103 ± 0.089
8,TCGCTTCA,0.177 ± 0.02
9,CTGGCACA,0.241 ± 0.0048
10,GTGTTAAA,0.429 ± 0.021
11,TCGGTCCA,-0.365 ± 0.015
12,TCCTATAA,-0.189 ± 0.068
13,GATAACGC,0.246 ± 0.0034
14,CTAGCGTA,0.0249 ± 0.015
15,CACAGGTC,0.15 ± 0.028
16,GGCACCCA,0.217 ± 0.018
17,CCACATTC,0.104 ± 0.038
18,GTCACCCA,0.259 ± 0.056
19,CCCAAAAC,0.0141 ± 0.0023
20,ATGGCACA,0.103 ± 0.0048
21,AGGCCCTC,-0.448 ± 0.0054
22,CACAGCTG,0.296 ± 0.0054
23,GGGCGCAA,0.0355 ± 0.036
24,ACCACCAT,0.1243 ± 0.0012
25,AAACTACT,0.0819 ± 0.0066

row,Sequence,PBM E-score of 8-mer
1,CGCACCGC,0.222 ± 0.063
2,AGCGCGTG,0.27 ± 0.025
3,TGCGACAA,0.296 ± 0.013
4,CGAATGGC,0.0367 ± 0.0062
5,GCTAGCAC,0.33 ± 0.0063
6,ATTGCAGC,-0.0944 ± 0.071
7,ACTTTTAC,-0.0251 ± 0.02
8,ACAGCGCA,-0.0538 ± 0.03
9,GATGTTGC,-0.0903 ± 0.014
10,GCACCTGA,0.391 ± 0.024
11,GCTATCTA,-0.0532 ± 0.092
12,ATGGTTAC,-0.265 ± 0.029
13,TATGGTGA,0.074 ± 0.043
14,CGTACTGA,-0.105 ± 0.017
15,CGCCGCAA,-0.0674 ± 0.0034
16,TCTTGTCA,0.207 ± 0.023
17,CATCGCGC,0.262 ± 0.0094
18,ACGCAGTA,-0.0663 ± 0.018
19,GCCGTGCC,0.0438 ± 0.036
20,CGAGATCC,0.0268 ± 0.01
21,ATTGACAA,0.304 ± 0.043
22,CGCGCATC,0.0691 ± 0.012
